Measured values as given in PubChem BioAssay AID1259319 (Sanford-Burnham Center for Chemical Genomics, 2017).
Screen size: about 3,000 compounds; about 1,800 (60%) were called active. The set was probably picked from earlier hits. Not all results are given here. Values without a mark were called inactive.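 Rule for the calls: active = activation at or above a set limit, or at least 3 SD above the negative control mean; inactive = the rest.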

Target: Nuclear receptor subfamily 1 group D member 1 (Homo sapiens) (UniProt P20393)
Experiment: modulators of Rev-erb alpha DNA binding, confirmation, biochemical, FITC-DNA, fluorescence polarization, single point (AID 1259319);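 note: 0% = 35 nM protein with DMSO and 100% = 750 nM protein high control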
Conditions: 90 min, at 25 µM, stronger effect = higher value

Chain of Nuclear receptor subfamily 1 group D member 1 (Homo sapiens) (P20393 whole entry, looked up): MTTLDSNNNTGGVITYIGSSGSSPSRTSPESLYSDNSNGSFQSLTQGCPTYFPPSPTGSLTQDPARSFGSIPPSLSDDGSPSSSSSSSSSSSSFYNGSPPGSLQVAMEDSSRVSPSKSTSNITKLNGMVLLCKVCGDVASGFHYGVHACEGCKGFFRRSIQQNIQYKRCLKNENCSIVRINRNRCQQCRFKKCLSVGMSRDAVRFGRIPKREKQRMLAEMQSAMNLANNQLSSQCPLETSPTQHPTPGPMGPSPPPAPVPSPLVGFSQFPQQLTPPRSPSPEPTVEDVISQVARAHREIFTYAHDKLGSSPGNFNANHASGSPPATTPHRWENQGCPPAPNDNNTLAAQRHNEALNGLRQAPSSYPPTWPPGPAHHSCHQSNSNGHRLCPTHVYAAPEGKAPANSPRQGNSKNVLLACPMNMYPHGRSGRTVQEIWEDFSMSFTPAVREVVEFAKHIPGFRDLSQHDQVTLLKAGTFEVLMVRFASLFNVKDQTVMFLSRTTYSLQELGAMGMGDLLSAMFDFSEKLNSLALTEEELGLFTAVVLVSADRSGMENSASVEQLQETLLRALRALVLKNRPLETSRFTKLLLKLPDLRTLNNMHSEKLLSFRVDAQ

SMILES | activation
COc1ccccc1N=Nc1c(O)[nH]c(=S)[nH]c1=O | 41% (active)
COC(=O)CN(CCCl)P1(=O)OCCCN1CCCl (configuration not stated) | -6.07%
